The text below walks through data of ChEMBL document CHEMBL1201862, “PubChem BioAssay data set” (2004).

Screen size: about 57,000 […]; about 3,200 (5.6%) were called active. No stated cut-off is given here; in the data, active = GI50 up to about 1.1 µM and inactive = higher. A selection follows. Potency and affinity values are given separately.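 Following 48 hours of exposure in 96-well plates, responses at five concentrations were used to interpolate endpoints linearly. GI50 marks 50% less growth.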

The test deals with SF-268. Description: NCI tumour cell line growth inhibition, 48 h.
Substance “[Bis(aminomethyl)ethylmethylsilane]tetrachloroplatinum(IV), CHEMBL2146192” gave a GI50 of 2.43 µM.
In turn, “[Bis(aminomethyl)tetramethylenesilane]tetrachloropaltinum(IV), CHEMBL2146189” returned a GI50 of 3.52 µM.
The result for “[Bis(aminomethyl)dimethylsilane]tetrachloroplatinum(IV), CHEMBL2146190” reads 2.74 µM; that for “[Bis(aminomethyl)diethylsilane]tetrachloroplatinum(IV), CHEMBL2146203”, 1.57 µM.
Regarding “[Bis(aminomethyl)tetramethylenesilane]dichloropaltinum(II), CHEMBL2146205”, the GI50 was 21.8 µM.
Substance “[Bis(aminomethyl)dimethylsilane]dichloroplatinum (II), CHEMBL2146201” gave a GI50 of 8.81 µM.
The same measure for “cis-Bis[[(trimethylsilyl)methyl]amino]tetrachloroplatinum(IV), CHEMBL2146191”: 13.6 µM.
For the substance “mu-(1,7-nanodiamine-N,N')bis-(cis-aminedichloroplatimum (II)), CHEMBL2146215”, the GI50 was 8.97 µM.
Take CISPLATIN, CHEMBL11359: the GI50 amounted to 0.745 µM.
“[Bis(aminomethyl)pentamethylenesilane]dichloropaltinum(II), CHEMBL2146202” displayed a GI50 of 3.46 µM.
Regarding “[Bis(aminomethyl)pentamethylenesilane]tetrachloropaltinum(IV), CHEMBL2146204”, the GI50 amounted to 3.59 µM.
